Here are results for 40 compounds from PubChem BioAssay (NCI).

About 83,000 compounds went through this panel and 20% of them were active in at least one assay; those are over-represented in the sample as a whole.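 Growth was measured after 48 h exposure to one concentration of compound in 96-well plates. Values under 10 count as active.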 The source made the active and inactive calls.

This assay concerns T-47D breast. Description: NCI-60 one-dose screen, 48 h (100 = growth as untreated, 0 = no growth, -100 = all killed). The conditions noted are these: 10 µM unless noted. Here is the method: Growth inhibition of the T-47D human tumor cell line is measured as a screen for anti-cancer activity. Cells are grown in 96 well plates and exposed to the test compound for 48 hours. Compounds are tested at a single concentration, which is 10^-5 M for most compounds. The reported endpoint is percent growth (GI% or GIPRCNT), where numbers from 0 - 100% represent growth inhibition, and numbers from -100% - 0 represent cell death. For example, a value of 40 represents 60% growth inhibition. A value of 0 means no net growth occurred over the course of the experiment. A value of -40 indicates 40% of cells at the beginning of the experiment died by the end of the experiment. A value of -100 means all cells are dead at the end of the experiment.
NCI-60 Human Tumor Cell Lines Screen was performed using the standard one-dose NCI protocol, which is described in more detail at https://dtp.cancer.gov/discovery_development/nci-60/default.htm.
Compounds with GIPRCNT values below 10 were considered active. Activity score was based on GIPRCNT using the following formula: […]
Score is 0 for GIPRCNT values of 100 or above, 50 for GIPRCNT values of 0, and 100 for GIPRCNT values of -100.
As to `COc1ccc(CN2c3ccccc3Sc3ccccc32)c(C(F)(F)F)c1`, the growth is 25.9% (inactive). In the case of `CCNc1ncnc2c1cnn2C1CCCO1` (stereo not given), the growth is 104% (inactive).

Consider `COc1cccc2c1C(=O)c1c(O)c3c(c(O)c1C2=O)C[C@](O)(C(=O)CO)C[C@H]3O[C@@H]1C[C@@H](NC(=O)CCCCCN(C)C2(c3ccc(F)cc3)CC3CCC2C3)[C@H](O)[C@@H](C)O1` (stereo not given in full), for which the growth was 86.3% (inactive). The figure for `COc1ccc(-c2nc3ccc(-c4nc5ccc(N6CCN(C)CC6)cc5[nH]4)cc3[nH]2)cc1OC` is 28.3% (inactive); for `CC(=O)c1cc(C(=O)c2ccc3c(c2)Sc2ccccc2N3)n2ccccc12` it is 43% (inactive); for `CCOC(=O)c1sc(Nc2ccc(Cl)cc2)nc1C` it is 6.67% (active). With `CC(=O)c1nc2ccccc2n1CC(=O)c1cccc(Cl)c1`, the growth was -11.3% (active). The figure for `O=C1OC(c2ccccc2)C(O)=C1c1ccccc1` (stereo not given) is 111% (inactive). Regarding `COc1cc(-c2nc3ccccc3[nH]2)ccc1OCc1nnc(-c2ccc(CC(C)C)cc2)o1`, the growth was 57.2% (inactive). As to `O=c1ccccc(-c2ccc(Br)cc2)c1O`, the growth is 26.7% (inactive). Regarding `CSc1nc(-c2cccc(NC(=O)CCl)c2)c(C#N)c(=O)n1C`, the growth is 34.5% (inactive). The figure for `Clc1ccc2c(NCCCCNc3nc(N4CCCCC4)nc4ccccc34)ccnc2c1` is -46.7% (active); for `CC1=C/C(=C(\c2ccc(N(C)C)cc2)c2ccc([N+](C)(C)C)cc2)C=CC1=[N+](C)C` it is 52.2% (inactive); for `CSc1ccc(SC2c3ccc(C)cc3Oc3nc(N)c(C#N)c(N)c32)cc1` (stereo not given) it is -45.1% (active). For `C=C1C(=O)O[C@H]2[C@H]1CC/C(C=Nc1ccc(C(F)(F)F)cc1N)=C\CC[C@@]1(C)O[C@@H]21`, the growth was 14.8% (inactive). On to `CSc1nc2c(c(=O)[nH]1)C1(C(=O)Nc3ccccc31)c1c(nc(SC)[nH]c1=O)N2`, for which the growth is 111% (inactive). Regarding `CN1CCN(CCCOc2cccc3nc(Nc4cc(Cl)cc(Cl)c4)ccc23)CC1`, the growth was -25.3% (active). For `C=CC(=O)Nc1cccc(-c2nc(SC)nc(NCCN3CCOCC3)c2C#N)c1`, the growth was 93% (inactive). Consider `N#C/C(=C\c1ccc(-c2ccc(Cl)c(Cl)c2)o1)c1nc(-c2ccco2)cs1`, for which the growth is -21.3% (active). Take `COc1cc(-c2nn(-c3ccc(Br)cc3)cc2C(=O)O)ccc1O`: the growth is 98.5% (inactive). Take `C=C(C)[C@@H]1CC[C@]2(C(=O)OC)CC[C@]3(C)[C@H](CC[C@@H]4[C@@]5(C)C/C(=C/c6ccc(OC)cc6)C(=O)C(C)(C)[C@@H]5CC[C@]43C)[C@@H]12`: the growth is 101% (inactive).

Turning to `Cc1cc(C)nc(SC2=C(Nc3ccc(O)cc3)C(=O)N(Cc3ccccc3)C2=O)n1`, the growth is 45% [40 µM] (inactive). Consider `CN1CCN(c2nc(NCCCCNc3ccnc4cc(Cl)ccc34)c3ccccc3n2)CC1`, for which the growth is 96.1% (inactive). Take `COc1cc2c(cc1-c1c(C)noc1C)ncc1nc(-c3ccccn3)n([C@H](C)COC(F)F)c12`: the growth is 35.2% (inactive). For the compound `COc1cc(C2CC(=O)c3ccccc3N2)cc(OC)c1OC` (stereo not given), the growth is 92.6% (inactive). Turning to `CC[C@H]1OC(=O)[C@H](C)[C@@H](O[C@H]2C[C@@](C)(OC)[C@@H](O)[C@H](C)O2)[C@H](C)[C@@H](O[C@@H]2O[C@H](C)C[C@H](N(C)C)[C@H]2O)[C@](C)(O)C[C@H](C)CN(C)[C@H](C)[C@@H](O)[C@]1(C)O`, the growth was 108% (inactive).

With `Cc1cc(N[C@@H]2CCC[C@H](Nc3ccnc4cc(Cl)ccc34)C2)nc(N2CCCCCC2)n1`, the growth is -41.8% (active). Consider `Cc1ccc2c(c1)C(=O)/C(=C/c1cccc(OCC(=O)c3ccc(Cl)cc3)c1)CS2`, for which the growth was 84.9% (inactive). Regarding `CN(C)c1ccc(NC(=O)c2ccc(/C=C/C(=O)c3ncc[nH]3)cc2)cc1`, the growth was 46.6% (inactive). Take `CCC([N+](=O)[O-])S(=O)(=O)c1ccc(C)cc1` (stereo not given): the growth is 92.6% (inactive). With `O=C1/C(=C/c2ccccc2)SC(=S)N1CCc1ccc(O)cc1`, the growth was 54.3% (inactive). For the compound `Cc1ccc2c(C(C[N+](=O)[O-])c3ccccc3)c(-c3ccccc3)[nH]c2c1` (stereo not given), the growth is 16.5% [9.5 µM] (inactive). The figure for `NC(=O)c1cc(Cl)ccc1NC(=O)/C=C/c1ccccc1` is 14.9% (inactive); for `COc1cccc(-c2nc3sccn3c2-c2ccnc(NCCCNS(=O)(=O)c3cccc(Cl)c3)c2)c1` it is -4.56% (active). With `C=CC(=O)Nc1cccc(-c2nc(SC)nc(NCCc3ccc(OC)c(OC)c3)c2C#N)c1`, the growth was 8.57% (active). Consider `O=C(/C=C/c1ccccc1)c1ccc(O)c(CN2CCN(c3cc4c(cc3F)c(=O)c(C(=O)O)cn4C3CC3)CC2)c1`, for which the growth is 27.9% (inactive). For `COc1cccc(C2=NN3C(C2)c2cc(Br)cc(OC)c2OC32CCN(Cc3ccccc3)CC2)c1` (stereo not given), the growth was 108% (inactive).

Turning to `COc1ccc(-c2nn(-c3ccc(Cl)cc3)cc2-c2nc3ccccc3[nH]2)cc1`, the growth is 87.9% (inactive). Consider `CC1=C[C@H]2c3c(c(O)c(O)c4oc(-c5ccccc5)cc(=O)c34)[C@H](c3cc(O)c(O)c4oc(-c5ccccc5)cc(=O)c34)[C@H]2C(C)(C)C1`, for which the growth is 4.7% (active).

For `CC(=O)Nc1ccc(S(=O)(=O)Nc2cccc(-c3nc(-c4ccc(NC(=O)c5cccnc5)cc4Cl)no3)c2)cc1`, the growth was 14% (inactive).
